# A selection: hits, their analogues and other compounds. The true share with any hit is near 5.7%.
# KB-3-1 cytotox: KB-3-1 parental cell cytotoxicity; KB-3-1 viability, CellTiter-Glo ATP luminescence, 72 h; Potency, µM (doses to about 46.1 µM), most hits filed as cytotoxic; hit rate 1.4% among 400,000; AID 1347075; also: potency is read from the fitted curve at half-maximal effect; nearly all actives have a fitted effect of over 60% in size
#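 Cytotoxicity in the drug-sensitive parental line KB-3-1 was scored as loss of CellTiter-Glo luminescence following 72 h incubation with compound. Values come from curve fitting of normalized concentration-response data.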
# Nrf2 inh: inhibitors of Nrf2 signaling; hit rate 2.1% among 360,000; AID 504444; A549 ARE-Fluc reporter, luciferase luminescence, 18-24 h; Potency, µM (highest dose often 46 µM), without a hit: at the highest dose activity change, negative = inhibition, actives largely listed as inhibitors; also: potency is read from the fitted curve at half-maximal effect; nearly all actives have a fitted effect of over 60% in size
#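 Reporter: ARE-Fluc in A549. Exposure: 18-24 h, 37 °C, 5% CO2, 5% FBS OPTI-MEM. Readouts: fluorescent cytotoxicity (CellTiter-Fluor), then luminescent Nrf2 signal after BugLite.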
# KB-V1 MDR tox: kills drug-selected multidrug resistant KB-V1 cells; KB-V1 MDR cells viability, CellTiter-Glo, 72 h; Potency, µM (highest dose often 46.1 µM), most hits filed as cytotoxic; hit rate 3.4% among 400,000; also: potency is read from the fitted curve at half-maximal effect; nearly all actives have a fitted effect of over 60% in size
#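 Cytotoxicity via CellTiter-Glo luminescence after 72 h compound exposure at 37 degrees C. Cells: drug-selected KB-V1 line, DMEM phenol-red free plus 10% FBS. Compounds tested at multiple concentrations; normalized data fitted to concentration-effect curves.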
# Giardia kill: Giardia lamblia killing | hit rate 0.15% among 340,000 | activity change, % at 7.66 µM, hits read low | AID 540267 | Giardia lamblia trophozoite viability; in the data active = activity change below about -80%; inconclusive = between about -30% and that limit;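 also: parasites exposed to compound for two days anaerobically before the ATP read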
#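 Viability, read as ATP luminescence: trophozoites at 100 cells/well, compound added, 48 hrs anaerobic at 37 deg C, then 15-30 min room-temperature development before reading.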
# PI4K2A inh: blocks human PI4K2A kinase activity; hit rate 0.13% among 420,000; Q9BTU6; purified PI4K2A, ADP-Glo luminescence, 1 h; stronger effect = lower value; activity change, negative = inhibition, % at 76.9 µM; AID 1346378; in the data active = activity change below about -50%; inconclusive = mostly about -30% to -49%;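 also: -100% = wells without enzyme as full effect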
# Target sequence (Q9BTU6 whole entry, looked up): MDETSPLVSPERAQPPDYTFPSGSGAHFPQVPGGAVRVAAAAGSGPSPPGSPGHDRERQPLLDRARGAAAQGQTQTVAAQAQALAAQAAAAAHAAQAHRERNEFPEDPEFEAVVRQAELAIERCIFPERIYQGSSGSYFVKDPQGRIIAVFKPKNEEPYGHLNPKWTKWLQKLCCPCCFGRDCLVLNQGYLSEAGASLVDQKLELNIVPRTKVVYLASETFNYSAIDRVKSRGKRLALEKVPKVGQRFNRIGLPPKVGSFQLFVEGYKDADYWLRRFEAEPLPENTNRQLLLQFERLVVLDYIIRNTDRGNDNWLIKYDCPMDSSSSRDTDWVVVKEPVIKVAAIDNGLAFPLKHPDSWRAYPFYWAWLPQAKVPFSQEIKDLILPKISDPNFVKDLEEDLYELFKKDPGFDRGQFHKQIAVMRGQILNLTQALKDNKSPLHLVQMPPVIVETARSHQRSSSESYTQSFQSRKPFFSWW
#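 Compounds are screened against recombinant PI4K2A using PI as substrate and ATP, the latter dispensed at 300 microM. Reactions run one hour at ambient temperature before ADP-Glo detection; full inhibition defined by wells lacking enzyme.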
# A549 viability: kills or reduces viability of A549 cells in Nrf2 counter-screen. AID 504648. Potency, µM (series often up to 46 µM), for inactives: at the highest dose activity change, negative = cytotoxicity, actives largely listed as inhibitors. A549 ARE-Fluc cells, CellTiter-Fluor viability, 18-24 h. hit rate 0.16% among 390,000; also: potency is read from the fitted curve at half-maximal effect
#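 A549 ARE_Fluc cells in 5% FBS OPTI-MEM were exposed to compounds in concentration-response for 18-24 h at 37 deg C. Viability was read by CellTiter-Fluor fluorescence (Ex 405/Em 525) after 30 min, before the luciferase read.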
# * hit, by the source's call; i = inactive; u = inconclusive; x = no result shown; [ ] = another dose, or the depositor's remark. Unless noted, calls follow the shape of the dose curve; as a rule, active = well fitted curve in the direction sought with a large enough effect; inconclusive = small, poorly fitted or top-dose-only effect, or another doubt; inactive = no such curve, though single readings can be large; an effect the other way counts as inactive or inconclusive. Unless noted, % is scaled to controls: 0 for no effect and ±100 for the full control effect.
SMILES,KB-3-1 cytotox,Nrf2 inh,KB-V1 MDR tox,Giardia kill,PI4K2A inh,A549 viability
CCOC(=O)[C@@]12CN(C(=O)OC(C)(C)C)CC=C1N(Cc1ccc(OC)cc1)C(=O)[C@H]2CC(=O)NCCCOC,x,x,x,x,-1,x
CC(=O)c1cccc(Nc2cc(C)nc3nc(-c4ccccc4C)nn23)c1,i,-16%,i,x,-2,-1%
O=C(Nc1ccc2oc(-c3ccccc3F)nc2c1)c1ccc([N+](=O)[O-])o1,i,4%,i,-96*,-1,0%
CN1c2c(nc(N)[nH]c2=O)NCC1CNc1ccc(C(=O)NC(CCC(=O)O)C(=O)O)cc1 (centres undefined),i,x,i,x,x,x
Cc1ccc(S(=O)(=O)c2nc(S(C)(=O)=O)sc2N2CCCCCC2)cc1,i,-10%,6.5µM*,-20,5,-1%
O=C(c1ccc(CS(=O)c2ccccc2Cl)o1)N1CCN(c2ccccn2)CC1 (centres undefined),7.3µM*,u,u,8,0,-11%
Cc1ccccc1-n1c(C)nnc1SC(C)C(=O)NCc1ccco1 (centres undefined),u,x,i,x,x,x
CSc1ccccc1NC(=O)CN(Cc1ccc(Cl)cc1)S(C)(=O)=O,i,u,i,-18,1,-21%
CCOC(=O)C(C)Oc1cccc2c(=O)n(CC(=O)NCc3ccc(F)cc3)ccc12 (centres undefined),1.3µM*,u,1.3µM*,-12,7,-5%
CN(C)S(=O)(=O)N1CCCC(C(=O)c2ccc(-c3ccccc3)cc2)C1 (centres undefined),i,u,i,-13,-10,8%
COc1ccccc1C(=O)N1c2ccccc2Sc2ccccc21,21µM*,-25%,u,-11,3,-17%
CCOC(=O)N1CC=C2C(C#N)=C(N)C(C#N)(C#N)[C@H](c3ccccc3OCC)[C@H]2C1,i,16µM*,u,-7,12,u
CCN(C)C(=O)CN1C(=O)C2CCCCN2C(=O)c2ccccc21 (centres undefined),x,x,x,x,-5,x
Cn1c(Cc2ccccc2)nnc1SCC(=O)N1CCN(c2ccccc2)CC1,u,-1%,i,-8,-2,-1%
COc1ccc(-n2nc(C(=O)c3cccs3)cc(-c3nc4ccccc4[nH]3)c2=N)cc1,u,10%,16µM*,4,-2,4%
COc1ccc(C2=NOC(C)(c3nnc(-c4ccncc4)o3)C2)cc1 (centres undefined),i,-4%,i,0,-60*,-3%
Cc1sc2nc(SCC(=O)OC(C)C)n(C)c(=O)c2c1C,i,2%,15µM*,-6,4,-2%
Cc1ccc(-n2c(Cc3ccccc3)n[nH]c2=S)c(C)c1,i,13µM*,i,-1,1,2%
CC(C)(C)Cc1nc2ccccc2n1CCc1ccccc1,u,-9%,18µM*,-3,7,-4%
Cn1c(SCC(=O)Nc2nccs2)nnc1C12CC3CC(CC(C3)C1)C2,i,u,21µM*,2,-1,1%
CCOC(=O)CNC(=S)N(Cc1ccc(C)cc1)Cc1ccc(C)o1,i,-5%,16µM*,16,2,7%
O=C1SCCN1N=Cc1ccc([N+](=O)[O-])o1,u,u,u,-85*,1,u
O=C(CCCOc1ccccc1)N1CCN(S(=O)(=O)c2ccccc2)CC1,i,3%,i,12,1,-1%
Cc1c(/C=N/NC(=O)CNc2ccccc2)c2ccccn2c1C(=O)c1ccc(Cl)cc1,i,u,2.3µM*,-4,3,u
OC(CN(c1ccccc1)c1ccccc1)Cn1cnc2ccccc21 (centres undefined),u,x,18µM*,2,5,-13%
SMILES,KB-3-1 cytotox,Nrf2 inh,KB-V1 MDR tox,Giardia kill,PI4K2A inh,A549 viability
CCN(CC)C(=O)N1c2ccccc2C=Cc2ccccc21,3.7µM*,u,u,8,12,-12%
O=C(C[n+]1ccccc1Cl)c1ccc2c(c1)CCCC2,i,x,i,x,x,x
COc1ccc(NC(=O)Cn2nnc(-c3ccc(CN4CCOCC4)cc3)n2)c(OC)c1,i,-15%,21µM*,-17,-4,11%
CCCCNc1nc2c(c(=O)n(C)c(=O)n2C)n1CCC,i,-5%,i,7,3,0%
CC(OC(=O)/C=C/c1ccco1)C(=O)Nc1cccc([N+](=O)[O-])c1 (centres undefined),u,u,18µM*,6,2,1%
CC(NC(=O)[C@H](Cc1c[nH]c2ccccc12)NC(=O)[C@@H]1Cc2ccccc2CN1)c1ccccc1 (some centres undefined),i,2%,i,-15,4,-14%
COc1ccc(-c2nc(C#N)c(N3CCCCC3)o2)cc1,i,-3%,i,15,5,10%
CCCCCCN1C[C@H](n2cc(COC(=O)c3ccccc3)nn2)[C@@H](O)C[C@@H]1c1ccc(OC)cc1,i,x,i,x,-4,x
COc1ccccc1OCC(=O)NNc1c2ccccc2nc2ccccc12,i,21µM*,u,-25,-2,u
CCOc1ccc(Br)cc1/C(C)=N\NC1=NCCN1,6.5µM*,u,u,2,-3,-18%
COC(=O)c1cc(C(=O)N2CCN(c3cccc(Cl)c3)CC2)cc([N+](=O)[O-])c1,1µM*,u,u,-11,0,-15%
Cc1nnsc1C(=O)NC1CCCc2c1cnn2-c1ccccc1F (centres undefined),u,2.1µM*,u,1,1,-16%
O=C(Cn1cc(C(=O)c2cccs2)c2ccccc21)Nc1ccc(Br)cc1,x,-15%,x,x,0,-3%
C=CCN1C(=O)[C@@H](CC(=O)NCc2ccc(C)o2)[C@]2(C(=O)OC)CCCCC=C12,x,x,x,x,7,x
Cc1ccc(S(=O)(=O)Nc2ccc(Br)cc2C(NCC(=O)O)c2ccccc2)cc1 (centres undefined),i,-17%,u,2,-3,-8%
O=C(NCc1ccco1)c1cccnc1-c1nc2ccccc2s1,i,-5%,13µM*,-7,-1,-3%
CCCC[C@H]1C2CC(OC(=O)Nc3ccc(Cl)cc3)C(C2)[C@H]2CCCCN21 (some centres undefined),x,x,x,x,5,x
CN(c1ccccc1)S(=O)(=O)c1cccc(NC(=O)CCNC(=O)c2ccc([N+](=O)[O-])cc2)c1,i,u,i,-12,-3,-1%
CCOc1ccc(S(=O)(=O)N(CC(=O)N/N=C/c2cccs2)c2ccc(C)cc2)cc1,i,-30%,23µM*,-7,-3,7%
O=C(NCc1cccs1)C(=O)NCC(c1ccco1)N1CCN(c2ccc(F)cc2)CC1 (centres undefined),i,15µM*,i,-20,0,-19%
O=c1c(Cl)c(NCCCO)cnn1-c1nc2ccccc2[nH]1,u,u,i,-8,-11,-2%

# Screening results as filed in PubChem BioAssay.
